This is a sample that favours compounds with a hit; in the whole collection about 5.7% have one here.
MPTP block – mitochondrial permeability transition pore inhibitors, primary screen, biochemical, isolated mouse mitochondria, absorbance; Ca2+ swelling absorbance, 30 min; inhibition, % at 10 µM; actives 1.4% (n = 360,000); AID 602449, 2012;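 active = inhibition of 50% or more, scaled per plate between neutral and stimulator controls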;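 note: 0% = DMSO wells given calcium and 100% = 1 mM EGTA wells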
Myeloid diff 2 – induction of myeloid progenitor differentiation, primary screen, cell-based, flow cytometry, MLPCN library; ER-HoxA9 myeloid progenitors, lysozyme-GFP differentiation; calls only at 10 µM; actives 1% (n = 360,000); AID 624256, 2012;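 active = normalized GFP-positive differentiation at or above the plate's own cutoff, the solvent-only control mean plus 3 SD; inconclusive = no clear call, values can overlap the other calls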;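 note: cells exposed to compound for four days before flow analysis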
rCAG binder – binders of r(CAG) RNA repeats, primary screen, biochemical, fluorescence | r(CAG) RNA repeat, TO-PRO-1 dye displacement fluorescence | inhibition, % at 3 µM | actives 1.3% (n = 370,000) | AID 651821, 2012;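 active = inhibition above the plate cutoff, the mean of all test compounds on that plate plus 3 SD, cut at about 35% in these data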;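 note: 0% = DMSO alone and 100% = 100 µM mitoxantrone as full dye displacement; higher means more dye released from RNA so lower well fluorescence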
FAS-TE inh – FAS thioesterase domain inhibitors, primary screen, biochemical, fluorescence intensity, uHTS | inhibition, % at 15 µM | recombinant FAS-TE, OMFH fluorogenic substrate, fluorescence endpoint | Fatty acid synthase (Homo sapiens), P49327 | actives 0.67% (n = 360,000);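 active = compounds whose normalised, plate-corrected inhibition of enzyme fluorescence in the single-dose primary screen is 50% or more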;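 note: 0% = DMSO with enzyme and 100% = substrate without enzyme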
GRIN3A LBD mod – binders of NR3A ligand-binding domain, primary screen, biophysical, differential scanning fluorimetry, uHTS; NR3A LBD differential scanning fluorimetry, Tm shift; 0% = protein alone, 100% = glycine-bound protein; actives 2.5% (n = 340,000); Tm shift relative to glycine control, % at 25 µM; Glutamate receptor ionotropic, NMDA 3A (GRIN3A) ligand-binding domain;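 active = melting temperature shift of at least 10% of the positive control shift, at one fixed dose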
An asterisk follows results filed as active; i = inactive; u = inconclusive; x = not tested or not shown; + = active, no number.

SMILES | MPTP block | Myeloid diff 2 | rCAG binder | FAS-TE inh | GRIN3A LBD mod
Cc1sc2ncnc(N(C)CCc3ccccn3)c2c1C | -2 | i | -1 | -3 | 0
Cc1ccc(S(=O)(=O)NN=CC2(c3ccccc3)CC2)cc1 | 1 | i | 0 | 2 | x
O=C(NC1CCCCN(Cc2ccc(Cl)cc2)C1=O)c1ccc2ccccc2c1 (stereo not given) | x | x | 2 | x | x
Cc1ccccc1Oc1ccc2c(c1)[C@@H]1C[C@H](N(C)C(=S)Nc3ccc(F)cc3)[C@H]([C@H](C)O)C(=O)N1CC2 | 0 | i | 4 | 24 | x
CCOc1ccccc1C1C(C#N)=C(N)SC(N)=C1C#N | -2 | + | 6 | -83 | -12
CN1C(C(=O)Nc2ccccn2)=C(O)c2sccc2S1(=O)=O | -2 | + | 1 | -6 | 3
COc1ccc(OC)c(CNC(=O)C(C)n2nc(C)c3c(C)n(-c4ccccc4)nc3c2=O)c1 (stereo not given) | -3 | i | -7 | -4 | 0
Cc1ccc(S(=O)(=O)c2nnn3c2nc(N2CCOCC2)c2ccccc23)cc1C | -1 | i | 4 | 41 | -9
CCn1nc(C)c(CN2CCC(n3nccc3NC(=O)Cc3ccccc3)CC2)c1C | 0 | i | -7 | -9 | 14*
COc1ccc(OCC(O)CN2C(=O)c3ccccc3C2=O)cc1 (stereo not given) | 1 | + | -3 | -4 | -2
c1ccc(N2CCN(Cc3nc4ccccc4[nH]3)CC2)nc1 | 0 | + | 0 | 0 | -1
O=C(N/N=C/c1c[nH]c2ccccc12)c1ccc(O)c(O)c1 | 1 | i | 2 | -6 | 28*
Cc1cc(C(=O)Nc2ccc(S(=O)(=O)Nc3onc(C)c3C)cc2)c(C)o1 | -3 | i | 11 | -4 | -1
S=C(NCc1ccco1)Nc1ccc(Cl)cc1 | 1 | i | 0 | -6 | -2
Oc1ccc(Nc2nc(-c3ccccc3O)nc3ccccc23)cc1 | 2 | i | 43* | 22 | 36*
O=C(Nc1nnc(CSCc2ccccc2F)s1)c1cccc([N+](=O)[O-])c1 | 23 | i | 46* | 24 | 2
CCc1ccc(CN(C)C(=O)c2ccc3c(c2)OCCO3)cc1 | 1 | + | -8 | 6 | 0
CCCCOCCCn1c(-c2ccco2)nc2nc3ccccc3nc21 | 0 | + | 6 | -2 | -1
CCOc1ccc(CCNC(=O)C2CCCN(c3nnc(-n4cccc4)s3)C2)cc1OCC (stereo not given) | -2 | i | -2 | -7 | 39*
O=C(Nc1cccc(Cl)c1)c1cc(S(=O)(=O)N2CCOCC2)cs1 | -1 | i | 3 | 7 | 31*
O=C(COc1ccccc1)Nc1cccc(-c2nc3cc4ccccc4cc3[nH]2)c1 | 31 | x | 22 | 20 | 26*
Cc1nc2sccn2c(=O)c1S(=O)(=O)NCC1CCN(Cc2ccccc2Cl)CC1 | -1 | i | -2 | -3 | 12*
Cn1cc([N+](=O)[O-])c(C(=O)Nc2ccc(-c3nc4ccccc4[nH]3)cc2)n1 | 2 | i | 5 | -6 | 19*
COc1ccc(C2CC(=O)Oc3c(C(C)C)ccc(C)c32)cc1 (stereo not given) | -2 | i | 5 | 17 | 13*
COCCNc1nnc(Cc2ccccc2)c(=O)[nH]1 | 0 | + | -2 | -1 | 2
SMILES | MPTP block | Myeloid diff 2 | rCAG binder | FAS-TE inh | GRIN3A LBD mod
O=[N+]([O-])c1ccccc1N=Nc1c(O)[nH]c2ccc(F)cc12 | 1 | i | 5 | -4 | -1
CC(OC(=O)c1ccc(Cl)c(S(N)(=O)=O)c1)C(=O)NCc1ccc2c(c1)OCO2 (stereo not given) | 0 | i | 3 | -2 | 14*
O=C(Nc1ccc(Cl)cc1Cl)C1=Cc2ccccc2OC1 | 0 | i | 1 | 15 | 2
CC1(c2nnnn2Cc2ccccc2)CSCC(=O)N1Cc1cccs1 (stereo not given) | x | x | 5 | x | x
Cc1ccc(NC(NC(=O)Cc2ccccc2)C(Cl)(Cl)Cl)cc1 (stereo not given) | 48 | i | 2 | 9 | -5
CCN(CC)c1ccc2cc(C(=O)c3cccs3)c(=O)oc2c1 | -2 | + | 12 | -50 | x
C[C@H](CO)N1C[C@H](C)[C@@H](CN(C)S(=O)(=O)c2cn(C)cn2)Oc2c(NC(=O)Nc3ccc(C(F)(F)F)cc3)cccc2C1=O | -1 | i | 16 | 32 | -5
COc1ccc(OCC(=O)Nc2cc3oc4ccccc4c3cc2OC)cc1 | 1 | i | x | 2 | -11
COC(=O)Cc1nnn2c1[C@H](C)[C@@H](OC)c1ccc(C(F)(F)F)cc1-2 | x | x | -1 | x | x
CCCn1c(N)c(N(CCOC)C(=O)COC(=O)COc2c(C)cc(C)cc2C)c(=O)[nH]c1=O | 0 | i | 1 | -7 | x
CCNC(=S)N(Cc1ccc2c(c1)OCO2)C1CC(=O)N(c2ccc(OC)cc2)C1=O (stereo not given) | -2 | i | 0 | 15 | 26*
Cc1ccc(CNC(=O)C2CCCN(S(=O)(=O)N3CCC(C)CC3)C2)cc1 (stereo not given) | 2 | i | -6 | 4 | -3
Cc1ccc(C(=O)NC(NC(=S)Nc2ccc(S(N)(=O)=O)cc2)C(Cl)(Cl)Cl)cc1 (stereo not given) | 7 | i | 30 | 24 | 19*
COC(=O)[C@]12C[C@H](CC(=O)NCCC(C)C)C(=O)N(Cc3cccc4ccccc34)C1=C[C@H](C(C)C)O[C@@H]2C1CC1 | x | x | 0 | x | x
CCC(=O)Nc1ccc(C(=O)N/N=C/c2cc(Br)c(OC)cc2OC)cc1 | 0 | i | 2 | -2 | 24*
Cn1ncc(Cl)c1C(=O)N1CCN(c2ncccn2)CC1 | 2 | i | -7 | -12 | 0
O=C(/C=C\c1ccccc1[N+](=O)[O-])Nc1ccccc1 | 1 | i | 0 | 16 | 14*
CN(C)S(=O)(=O)c1cccc(NC(=O)COC(=O)CCSc2ccc(Cl)cc2)c1 | 1 | i | 4 | 0 | -4
COc1ccc(-c2noc(CCC(=O)Nc3ccc4c(c3)OCCO4)n2)cc1 | 28 | i | -4 | 11 | -3
CN(C)CC1CCCCC1OC(=O)c1ccc(Br)cc1 (stereo not given) | 12 | i | -3 | -7 | -1
CCOc1ccc(NC(=O)CCC(=O)N/N=C(\C)c2cccs2)cc1 | 1 | i | 0 | -11 | 1
COc1cc(F)ccc1-c1cc(C(=O)NCc2cccc(Cl)c2)[nH]n1 | 0 | i | 1 | 16 | x

Screening results deposited in PubChem by several laboratories.
